# From PubChem BioAssay AID1851 (National Center for Advancing Translational Sciences (NCATS), 2009)
# The whole screen tested about 16,000 compounds, of which about 4,000 (25%) were called active. Roughly 26% stayed inconclusive and do not appear here. Only a sample is shown. Values without a mark were called inactive. Calls come from the whole dose curve; as a rule, active = well fitted curve in the direction sought with a large enough effect; inconclusive = small, poorly fitted or top-dose-only effect, or effect the other way; inactive = no such curve, though single readings can be large or run the other way.
# Target: Cytochrome P450 2C9 (Homo sapiens) (UniProt P11712)
# Assay: Cytochrome panel assay with activity outcomes
# Conditions: recombinant CYP, pro-luciferin dealkylation, luminescence, p450-cyp2c9; series mostly up to 57.1 µM; activity, negative = inhibition: at the top concentration
# % is set by controls: 0 for no effect and ±100 for the full control effect.
# Cytochrome P450 2C9 (Homo sapiens), sequence (P11712 whole entry, looked up): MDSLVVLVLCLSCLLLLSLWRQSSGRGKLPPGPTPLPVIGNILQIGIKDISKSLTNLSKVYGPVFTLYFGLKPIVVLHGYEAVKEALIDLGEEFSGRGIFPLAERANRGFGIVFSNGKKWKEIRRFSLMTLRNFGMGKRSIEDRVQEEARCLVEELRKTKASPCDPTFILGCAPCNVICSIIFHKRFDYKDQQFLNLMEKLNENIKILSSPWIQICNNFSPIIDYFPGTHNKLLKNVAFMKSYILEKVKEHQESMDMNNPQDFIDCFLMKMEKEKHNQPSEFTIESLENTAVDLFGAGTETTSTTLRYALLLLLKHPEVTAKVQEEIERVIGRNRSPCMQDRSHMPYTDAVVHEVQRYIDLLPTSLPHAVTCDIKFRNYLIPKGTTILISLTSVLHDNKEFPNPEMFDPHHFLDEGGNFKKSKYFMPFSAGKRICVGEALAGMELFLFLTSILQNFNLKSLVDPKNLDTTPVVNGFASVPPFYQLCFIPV
Structure (SMILES),"activity, negative = inhibition",AC50
C#CCSc1nc(Cc2ccc(Cl)cc2)nc2ccccc12,–,2.82 µM (active)
CCC(Sc1nc2cc3c(cc2c(=O)n1Cc1ccco1)OCO3)C(=O)Nc1cccc(OC)c1 (configuration not stated),–,2 µM (active)
CC(=O)N1CCC2(CCCN(C(=O)Nc3cccc(F)c3)C2)CC1,-0.517%,–
O=C(Nc1ccc2ccccc2c1)[C@H]1C[C@@H]1[C@H](NP(=O)(c1ccccc1)c1ccccc1)c1ccccc1,–,3.16 µM (active)
CCC/C=C(\CCC)C(NS(=O)(=O)c1ccc(Cl)cc1)c1ccccc1 (configuration not stated),–,2.51 µM (active)
O=[N+]([O-])c1ccc(C2CCCC/C2=N\OCc2cccc(F)c2)c([N+](=O)[O-])c1 (configuration not stated),–,7.94 µM (active)
COc1ccc(-n2cnc3sc(-c4ccccc4)cc3c2=O)cc1,-26.2%,–
Cc1cc(NC(=O)c2cc(C(C)C)on2)no1,-17.2%,–
CCC(C)NS(=O)(=O)c1ccc(OCC(=O)Nc2ccc3c(c2)OCCO3)cc1 (configuration not stated),–,3.98 µM (active)
CC(C)SC(=N)N,-9.07%,–
O=C(O)[C@@H]1CS[C@@]2(CCCN(Cc3ccccc3)C2)N1,15.9% [at 11.4 µM],–
CC(=NCC(=O)O)c1ccccc1,2.4% [at 11.4 µM],–
Cc1ccc(OCC(=O)NNC(=O)c2cccnc2)cc1,0.128%,–
COCC(=O)N1CCC2(CC1)CCN(C(=O)Nc1cccc(F)c1)CC2,-5.51%,–
Cc1cccc(OCC(=O)NNC(=O)CSc2ncc(C#N)c(N)n2)c1,-30.1%,–
COc1ccccc1C(=O)N/C(=C/c1ccc(Br)cc1)C(=O)NCC(=O)O,–,15.8 µM (active)
Cc1cc(Cl)ccc1Nc1sc(C(=O)c2cc3cc(Cl)ccc3o2)c(N)c1C#N,–,1.26 µM (active)
c1cncc(-c2cncnc2NC2CCNCC2)c1,17.3% [at 2.29 µM],–
N#Cc1cccc(NC(=O)N2CC[C@@]3(CCCN(C(=O)c4ccncc4)C3)C2)c1,11.3%,–
CC1=CC(C)(C)Nc2ccc(CSc3ccccc3)cc21,–,0.2 µM (active)
CCCCN(C)CCCNC(=O)c1ccc(N2CCCC2=O)cc1,-14.3%,–

Structure (SMILES),"activity, negative = inhibition",AC50
CC1CN(C2CCN(C(=O)c3cccc(Cl)c3)CC2)CC(C)O1 (configuration not stated),-23.4%,–
Cc1cccc(N/C(=N\S(=O)(=O)c2ccccc2)C(F)(F)F)c1,–,2.51 µM (active)
O=C(O)[C@@H](O)c1ccc(F)cc1,-3.58% [at 11.4 µM],–
CCCN1CCN(CCCNC(=O)Cn2nc(-c3ccc(C)cc3)ccc2=O)CC1,-9.34%,–
CCC/C=C(\CCC)C(NC(=O)c1ccc(C(F)(F)F)cc1)c1ccc(C(F)(F)F)cc1 (configuration not stated),-1.68%,–
COc1ccc(C)cc1NC(=O)CN1CCN(S(=O)(=O)c2ccc(F)cc2)CC1,–,2.51 µM (active)
O=C(Nc1nccs1)C1Cc2ccccc2CN1S(=O)(=O)c1ccc(F)cc1 (configuration not stated),–,12.6 µM (active)
COc1ccc(C(=O)N2CCC[C@@]3(CCN(c4cccc(-c5ccccc5)c4)C3)C2)cc1,-25.3%,–
O=C(CSCc1ccccc1Cl)NNC(=O)c1ccccc1,-11.5%,–
CCOc1ccc(OCc2ccc(C(=O)NCc3cccnc3)o2)cc1,–,12.6 µM (active)
Cc1cc(=O)c2c(O)c(O)ccc2o1,19.8%,–
COc1ccc(-c2csc(NC(=O)CCn3cnc4ccccc4c3=O)n2)cc1OC,–,1 µM (active)
Cn1c(=O)c(-c2cc(F)cc(F)c2)nc2cnc(N3CCOCC3)nc21,10.6%,–
COc1cccc(-c2cc(N(C)Cc3ccco3)ncn2)c1,-6.29% [at 2.29 µM],–
C1=C(CN2CCOCC2)COc2c1cccc2OC[C@@H]1CNCCO1,13.9%,–
S=C(Nc1ccccc1)Nc1ccc(OCc2ccccc2)cc1,-35.1%,–
COc1ccc(CNC(=O)c2csc(Cc3ccc(OC)cc3)n2)cc1,–,10 µM (active)
N#C/C(=C\c1ccc(O)c(O)c1)C(=O)Nc1ccccc1,-18.9%,–
CC1=C(C(=O)OCc2ccccc2)C(c2ccc(Cl)cc2)NC(=O)N1CCCCCC(=O)O (configuration not stated),–,12.6 µM (active)
O=C(O)c1ccc(C(=O)c2ccccc2)c(C(=O)O)c1,21.8% [at 11.4 µM],–
O=c1c(-c2nc3ccccc3s2)cccn1Cc1ccccc1,–,3.16 µM (active)

Structure (SMILES),"activity, negative = inhibition",AC50
COc1ccc(COC(=O)N/N=C2/C[C@@H](O)[C@@H](O)[C@@H]3[C@@H]4C(=O)N(C(C)(C)C)C(=O)[C@H]4CC[C@H]23)cc1,20.6% [at 11.4 µM],–
CC(C)CN=C(N)N=C(N)N,-6.17% [at 11.4 µM],–
NC(=S)SCCC(=O)O,-6.98% [at 11.4 µM],–
O[C@@H]1[C@@H](OCc2ccccc2)OC[C@H](O)[C@@H]1O,0.912% [at 11.4 µM],–
O=c1[nH]c2cc(Cl)ccc2c(O)c1-c1cccc(Oc2ccccc2)c1,-21.6%,–
CC(C)(C)NC(=O)Cn1cnc([N+](=O)[O-])n1,6.83%,–
C[C@@H](N=C(N)N)C(=O)O,11.8% [at 11.4 µM],–
COc1ccccc1CN1CCCC2(CCNCC2)C1,-6.14%,–
C[N+](C)(C)CC[N+]1(C)Cc2c(Cl)c(Cl)c(Cl)c(Cl)c2C1,-8.79%,–
O=c1c(-c2cccc(Cl)c2)nc2cncnc2n1Cc1ccccc1Cl,–,3.98 µM (active)
COc1ccc(-n2c(=O)c(-c3ccc(F)cc3)nc3cnc(N4CCOCC4)nc32)cc1,9.27%,–
O=C(CSc1nnc(-c2ccc(Cl)cc2Cl)n1C1CCCCC1)NC1CCS(=O)(=O)C1 (configuration not stated),-10.5%,–
Cn1nc(C(F)(F)F)c(/C=N/OC(=O)c2ccccc2Cl)c1SCc1ccc(Cl)cc1,–,3.98 µM (active)
COc1cccc(Cn2c(=O)c(-c3cccc(C#N)c3)nc3cnc(Nc4ccccc4)nc32)c1,-19.8%,–
COc1ccc(C(=O)NC(CO)c2nnc(SCc3ccc(Cl)c(Cl)c3)n2C)cc1 (configuration not stated),–,14.1 µM (active)
Cc1ccc(-n2[nH]c(C)c(C=Nc3ccc4[nH]c(=O)[nH]c4c3)c2=O)cc1C,-17.8%,–
Cc1ccc(C)c(-c2cc(C(=O)Nc3sc(C)c(C)c3C(N)=O)c3ccccc3n2)c1,–,0.794 µM (active)
CCc1ccc(OCC(=O)OC2CCS(=O)(=O)C2)cc1 (configuration not stated),1.1%,–
CC1(C)S[C@@H]2[C@H](NC(=O)[C@@H](N)c3ccccc3)C(=O)N2[C@H]1C(=O)O[C@H]1OC(=O)c2ccccc21,-24.3% [at 25.6 µM],–
CCCc1nc2ccccc2c(C(=O)OCC(=O)Nc2cccc(S(=O)(=O)N3CCOCC3)c2)c1CC,–,14.1 µM (active)
